From PubChem BioAssay (Tox21)
Results filed as inconclusive are left out. Calls of active or inactive are those of the source. Unless noted, calls follow the shape of the dose curve; as a rule, active = well fitted curve in the direction sought with a large enough effect in the repeat runs; inconclusive = weak or mixed curves; inactive = no such curve, though single readings can be large; an effect the other way counts as inactive or inconclusive.

Columns and labels:
[1] = qHTS assay to identify small molecule agonists of the peroxisome proliferator-activated receptor delta (PPARd) signaling pathway - cell viability counter screen (AID 743211); also: nearly all actives have a fitted effect of over 55% in size
Summary of the method: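 Following 5 h plating at 37 C and 5% CO2, PPARd UAS-bla HEK293H cells took up test compounds for 17 h. Viability was quantified by luminescence 30 min after CellTiter-Glo addition at room temperature.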

[2] = target: Peroxisome proliferator-activated receptor delta (Homo sapiens) (UniProt Q03181); assay: qHTS assay to identify small molecule agonists of the peroxisome proliferator-activated receptor delta (PPARd) signaling pathway (AID 743212; calls by dose curve)
Sequence of Peroxisome proliferator-activated receptor delta (Homo sapiens) (Q03181 whole entry, looked up): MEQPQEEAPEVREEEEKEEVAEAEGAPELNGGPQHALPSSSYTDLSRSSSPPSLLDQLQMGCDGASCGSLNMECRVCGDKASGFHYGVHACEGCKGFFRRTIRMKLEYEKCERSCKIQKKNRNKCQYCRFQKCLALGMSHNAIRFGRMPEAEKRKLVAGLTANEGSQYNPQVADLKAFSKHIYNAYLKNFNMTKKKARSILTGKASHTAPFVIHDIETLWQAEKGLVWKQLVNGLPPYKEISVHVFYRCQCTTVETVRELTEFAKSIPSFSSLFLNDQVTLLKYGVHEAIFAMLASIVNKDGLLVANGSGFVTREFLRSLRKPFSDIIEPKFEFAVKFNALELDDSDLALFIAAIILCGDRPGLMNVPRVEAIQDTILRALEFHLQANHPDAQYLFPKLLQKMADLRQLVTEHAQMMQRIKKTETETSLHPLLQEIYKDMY
Summary of the method: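 Steps: seed PPARd-bla HEK293H cells; incubate 5 h, 37 C, 5% CO2; add compounds in DMSO; incubate, 37 C; add LiveBLAzer B/G FRET substrate; hold 2 h at room temperature; measure fluorescence.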

[3] = qHTS assay to identify small molecule antagonists of the peroxisome proliferator-activated receptor delta (PPARd) signaling pathway - cell viability counter screen (AID 743213); also: nearly all actives have a fitted effect of over 50% in size
Summary of the method: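 Luminescence from CellTiter-Glo, added after the bla read and incubated 30 min at room temperature, gives viability of HEK293H PPARd-bla cells exposed to compounds for 17 h at 37 C with 300 nM L165041.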

[4] = target: Peroxisome proliferator-activated receptor delta (Homo sapiens) (UniProt Q03181); assay: qHTS assay to identify small molecule antagonists of the peroxisome proliferator-activated receptor delta (PPARd) signaling pathway (AID 743215; active = well fitted inhibition curve with a large enough effect in the signal ratio in the repeat runs, not every such curve was filed as active; the % refers to the signal ratio;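 also: cells stimulated with agonist L165041 at 300 nM final during compound exposure; series mostly up to about 62 µM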)
Summary of the method: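 Cells: HEK293H with a UAS-driven beta-lactamase reporter responsive to PPARd. Compounds were co-added with L165041 (300 nM, final) and incubated 17 h at 37 C before a 2 h room-temperature FRET substrate step and fluorescence reading.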

[5] = target: Bile acid receptor (Homo sapiens) (UniProt Q96RI1); assay: qHTS assay to identify small molecule antagonists of the farnesoid-X-receptor (FXR) signaling pathway (AID 743217; active = well fitted inhibition curve with a large enough effect in the signal ratio in the repeat runs, not every such curve was filed as active; the % refers to the signal ratio)
Sequence of Bile acid receptor (Homo sapiens) (Q96RI1 whole entry, looked up): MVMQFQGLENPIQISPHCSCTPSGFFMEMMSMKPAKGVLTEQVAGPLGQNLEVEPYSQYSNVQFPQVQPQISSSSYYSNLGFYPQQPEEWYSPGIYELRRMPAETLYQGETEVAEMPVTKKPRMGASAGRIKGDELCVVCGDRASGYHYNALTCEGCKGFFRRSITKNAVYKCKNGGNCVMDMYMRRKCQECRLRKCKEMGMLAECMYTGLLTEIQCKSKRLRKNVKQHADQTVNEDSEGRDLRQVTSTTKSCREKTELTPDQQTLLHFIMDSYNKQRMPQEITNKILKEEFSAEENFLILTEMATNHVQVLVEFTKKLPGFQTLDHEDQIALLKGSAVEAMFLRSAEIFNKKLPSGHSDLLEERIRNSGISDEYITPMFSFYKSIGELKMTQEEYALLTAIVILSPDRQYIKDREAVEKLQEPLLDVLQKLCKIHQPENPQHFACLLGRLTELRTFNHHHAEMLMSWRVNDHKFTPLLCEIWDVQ
Summary of the method: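 Cells carrying a UAS-driven beta-lactamase reporter (GeneBLAzer FXR-UAS-bla HEK 293T) were plated and rested 5 h at 37 °C. Compounds in DMSO were added alongside chenodeoxycholic acid agonist at 50 uM final and left 16 h at 37 °C before FRET substrate readout.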

[6] = qHTS assay to identify small molecule agonists of the farnesoid-X-receptor (FXR) signaling pathway - cell viability counter screen (AID 743218); also: nearly all actives have a fitted effect of over 45% in size
Summary of the method: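 Cells were seeded, left 5 h at 37 C and 5% CO2, then dosed with compound in DMSO for 16 h. After the beta-lactamase FRET read, CellTiter-Glo was added and luminescence measured 30 min later.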

[7] = qHTS assay to identify small molecule antagonists of the farnesoid-X-receptor (FXR) signaling pathway - cell viability counter screen (AID 743221; active = well fitted cell-killing curve with a large enough effect in the repeat runs, not every such curve was filed as active; also: nearly all actives have a fitted effect of over 50% in size)
Summary of the method: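 Compound effects on cell number were measured as CellTiter-Glo luminescence in HEK 293T cells expressing FXR-UAS-bla, after 16 h at 37 C with 50 uM CDCA (final).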

[8] = qHTS assay to identify small molecule agonists of the vitamin D receptor (VDR) signaling pathway - cell viability counter screen (AID 743224); also: series mostly up to about 63 µM; nearly all actives have a fitted effect of over 50% in size
Summary of the method: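 Cells: VDR-bla, 2,000/well, settled 4 h. Treatment: compounds in DMSO, 16 h, 37C/5% CO2. Readout: CellTiter-Glo luminescence after 30 min RT.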

[9] = qHTS assay to identify small molecule antagonists of the vitamin D receptor (VDR) signaling pathway - cell viability counter screen (AID 743225); also: nearly all actives have a fitted effect of over 50% in size
Summary of the method: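 In this counter screen, VDR-bla HEK 293T cells receive test compound plus 3 nM final calcitriol for 16 h at 37C. Room-temperature steps of 2 h with the beta-lactamase substrate, then 30 min with CellTiter-Glo, precede the luminescence read.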

[10] = qHTS assay to identify small molecule agonists of the NFkB signaling pathway (AID 1159509; active = well fitted curve in the direction sought with a large enough effect in the signal ratio in the repeat runs, not every such curve was filed as active; the % refers to the signal ratio; also: series mostly up to about 61 µM)
Summary of the method: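 Beta-lactamase reporter assay run in quantitative high-throughput format on an NF-kB-responsive ME-180 line, with 5 hr compound treatment and a FRET-based blue/green fluorescence readout.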

[11] = qHTS assay to identify small molecule agonists of the NFkB signaling pathway - cell viability counter screen (AID 1159515; calls by dose curve; also: series mostly up to about 61 µM; nearly all actives have a fitted effect of over 55% in size)
Summary of the method: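 Cells are seeded (2,000 NFkB-bla ME-180 per well), rested overnight, and dosed with DMSO-dissolved compounds for 5 hr at 37 C. Viability is then read by CellTiter-Glo luminescence after 30 min at room temperature.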

[12] = qHTS assay to identify small molecule agonists of the endoplasmic reticulum stress response signaling pathway (AID 1159516; active = well fitted activation curve with a large enough effect in the signal ratio in the repeat runs, not every such curve was filed as active; the % refers to the signal ratio)
Summary of the method: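 Cells are seeded at 1,500 per well and incubated overnight. Compounds in DMSO are added for 5 hr at 37 C, then beta-lactamase FRET substrate for 2 hr at room temperature, and fluorescence at 460 and 530 nm is measured.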

[13] = qHTS assay to identify small molecule antagonists of the retinoid-related orphan receptor gamma (ROR-gamma) signaling pathway - cell viability counter screen (AID 1159520); also: nearly all actives have a fitted effect of over 50% in size
Summary of the method: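 Cytotoxicity was read from cellular ATP (CellTiter-Glo luminescence) after 16 hr at 37 C with 1 uM doxycycline induction. The inducer was added 2 hr after compound transfer to Tet-on ROR gamma CHO cells.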

[14] = target: Nuclear receptor ROR-gamma (Homo sapiens) (UniProt P51449); assay: qHTS assay to identify small molecule antagonists of the retinoid-related orphan receptor gamma (ROR-gamma) signaling pathway (AID 1159521)
Summary of the method: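 Screening format: cell-based luciferase reporter in CHO cells with doxycycline-inducible RORγ. Compound pre-exposure lasts 2 h, doxycycline is 1 uM final, induction runs 16 h at 37 C, and ONE-Glo luminescence is read.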

[15] = qHTS assay to identify small molecule agonists of the AP-1 signaling pathway - cell viability counter screen (AID 1159525; calls by dose curve; also: nearly all actives have a fitted effect of over 55% in size)
Summary of the method: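 Intracellular ATP by Cell Titer Glo luminescence (30 min, RT) in the same ME-180 AP-1-bla wells after the 5 h compound exposure at 37 °C. Normalised to tetra n-octyl ammonium bromide and DMSO controls.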

[16] = qHTS assay to identify small molecule agonists of the AP-1 signaling pathway (AID 1159526; calls by dose curve)
[17] = target: Bile acid receptor (Homo sapiens) (UniProt Q96RI1); assay: qHTS assay to identify small molecule agonists of the farnesoid-X-receptor (FXR) signaling pathway (AID 743220; active = well fitted activation curve with a large enough effect in the signal ratio in the repeat runs, not every such curve was filed as active; the % refers to the signal ratio)
Summary of the method: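 FXR-UAS-bla HEK 293T cells carrying a UAS-driven beta-lactamase reporter were plated for 5 h at 37C/5% CO2, then exposed to DMSO-dissolved Tox21 10K compounds for 16 h at 37C. A LiveBLAzer B/G FRET substrate was loaded for 2 h at room temperature before fluorescence reading.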

[18] = target: Vitamin D3 receptor (Homo sapiens) (UniProt P11473); assay: qHTS assay to identify small molecule agonists of the vitamin D receptor (VDR) signaling pathway (AID 743222; calls by dose curve)
Sequence of Vitamin D3 receptor (Homo sapiens) (P11473 whole entry, looked up): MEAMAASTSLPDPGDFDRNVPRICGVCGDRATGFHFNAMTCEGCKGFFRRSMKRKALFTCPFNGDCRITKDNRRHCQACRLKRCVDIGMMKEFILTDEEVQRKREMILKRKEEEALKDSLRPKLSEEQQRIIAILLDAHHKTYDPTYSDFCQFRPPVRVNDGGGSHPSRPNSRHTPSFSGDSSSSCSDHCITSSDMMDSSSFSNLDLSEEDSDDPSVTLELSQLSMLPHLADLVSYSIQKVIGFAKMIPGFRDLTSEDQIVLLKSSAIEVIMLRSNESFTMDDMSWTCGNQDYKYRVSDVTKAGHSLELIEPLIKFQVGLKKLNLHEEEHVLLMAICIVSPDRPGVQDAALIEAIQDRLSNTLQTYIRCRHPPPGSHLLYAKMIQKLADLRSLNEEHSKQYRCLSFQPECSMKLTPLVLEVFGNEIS
Summary of the method: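 Cells carrying a VDR-driven beta-lactamase reporter are seeded at 2,000 per well and rested 4 h. Compounds in DMSO are added for 16 h at 37C, and FRET substrate fluorescence is measured after 2 h at room temperature.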

[19] = target: Vitamin D3 receptor (Homo sapiens) (UniProt P11473); assay: qHTS assay to identify small molecule antagonists of the vitamin D receptor (VDR) signaling pathway (AID 743223; active = well fitted inhibition curve with a large enough effect in the signal ratio in the repeat runs, not every such curve was filed as active; the % refers to the signal ratio)
Summary of the method: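 Beta-lactamase activity in VDR-bla cells is measured by FRET substrate fluorescence (2 h, room temperature) after cells spend 16 h at 37C with test compound and 3 nM final 1alpha,25-dihydroxyvitamin D3.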

Measured: Potency

CSCC[C@H](NC(=O)[C@H](Cc1c[nH]c2ccccc12)NC(=O)CCNC(=O)OC(C)(C)C)C(=O)N[C@@H](CC(=O)O)C(=O)N[C@@H](Cc1ccccc1)C(N)=O
not listed: [17] | [18] | [19]
inactive: all other assays above

CCc1ccc(C)cc1
not listed: [4]
inactive: all other assays above

O=C(C(=O)c1ccco1)c1ccco1
not listed: [5] | [8] | [17]
inactive: all other assays above

CC(C)(C(=O)c1cccnc1)c1cccnc1
not listed: [5] | [17] | [18]
inactive: all other assays above

OCC(CO)n1cnc(-c2ccc(F)cc2)c1-c1ccnc(Oc2ccccc2)n1
not listed: [5] | [17]
inactive: all other assays above

ClC1=C(Cl)C1(Cl)Cl
not listed: [17]
inactive: all other assays above

Cc1ccc(Nc2c(F)cccc2Cl)c(CC(=O)O)c1
not listed: [3] | [4] | [17] | [18] | [19]
inactive: all other assays above

CN=C(N)NC(=O)Nc1c(C)cccc1C
not listed: [5] | [17]
inactive: all other assays above
